Compound activity: PubChem BioAssay, National Center for Advancing Translational Sciences (NCATS)
Glioma ERSR ind – induces the endoplasmic reticulum stress response in human glioma cells | Potency, µM, for the others: at the top dose activation, most hits filed as activators | actives 0.02% (n = 420,000) | U87-MG GRP78 promoter luciferase reporter, 16 h | AID 602332; note: potency is the fitted concentration of half-maximal effect; series mostly up to about 76 µM; % of control where 0% means no effect; nearly all actives have a fitted effect of over 35% in size
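Stably transfected U87-MG glioma cells carrying a GRP78-based luciferase sensor; 16 h compound incubation. Luminescence end-point read 10 min after Bright-Glo addition at room temperature.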
TRPML1 ag – activates the human TRPML1 channel; TRPML1-expressing cells, Ca2+ dye fluorescence, FDSS; activation, % (test concentration not listed); actives 0.12% (n = 410,000); in the data active = activation above about 50%; inconclusive = mostly about 30% to 49%; note: 0% is about no effect
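Tetracycline-induced TRPML1-DL cells are seeded and incubated overnight before loading with a no-wash Ca2+ dye and quencher. Agonist activity is taken from the 110 s fluorescence read following compound pin-transfer on an FDSS, before EC80 54-4 challenge.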
TRHR enhancer-1 – TRH receptor (human) allosteric enhancement. enhancement, % at 2 µM. AID 493056. P34981. actives 0.66% (n = 360,000). TRHR cells, fluo-8 calcium fluorescence, EC20 TRH enhancement; in the data active = enhancement above about 30%; note: 0% is about no effect
Target sequence (P34981 whole entry, looked up): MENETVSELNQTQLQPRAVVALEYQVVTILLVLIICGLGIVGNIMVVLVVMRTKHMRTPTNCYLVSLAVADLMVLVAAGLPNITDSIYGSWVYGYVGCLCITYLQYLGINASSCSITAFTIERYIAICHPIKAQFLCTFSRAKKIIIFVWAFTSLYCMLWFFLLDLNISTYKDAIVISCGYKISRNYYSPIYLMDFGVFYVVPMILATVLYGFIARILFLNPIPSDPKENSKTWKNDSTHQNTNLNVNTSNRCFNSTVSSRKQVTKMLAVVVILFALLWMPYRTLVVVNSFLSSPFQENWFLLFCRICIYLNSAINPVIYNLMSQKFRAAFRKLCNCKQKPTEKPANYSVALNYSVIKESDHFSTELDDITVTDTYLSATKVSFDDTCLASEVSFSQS
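TRHR-expressing cells loaded with fluo-8 calcium dye were read kinetically (ex 480/em 530) during compound addition, then stimulated with an EC20 of TRH (10 nM final). Enhancement of the Gq-mediated intracellular calcium response was scored.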
TRPML1 blocker – inhibitors of human TRPML1 channel | TRPML1-inducible cells, Ca2+ dye fluorescence, FDSS; active compounds read low; inhibition of EC80 agonist-evoked calcium signal | activity change, negative = inhibition, % (no concentration beside the values) | actives 0.02% (n = 390,000) | AID 624415; in the data active = activity change below about -50%; inconclusive = between about -30% and that limit;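 note: stimulus is agonist 54-4 at its EC80 concentration; % is set by controls: 0 for no effect and ±100 for the full control effect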
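Calcium fluorescence in TRPML1-DL cells induced overnight with Tet: a 110 s read after compound pin addition, then a 110 s antagonist read after challenge with 54-4 at 4 uM final (EC80).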
TRHR agonist-1 – agonists of human TRH receptor; TRHR cells, calcium flux fluo-8, FDSS agonist mode; activation, % at 2 µM; actives 0.18% (n = 360,000); AID 493084; in the data active = activation above about 30%; note: 0% is about no effect
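Fluo-8-loaded TRHR cells; 10 s baseline, compound added, kinetic Ca2+ fluorescence read 1/s, agonist mode.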
TRHR enhancer-2 – human TRH receptor allosteric enhancement confirmation | shares compounds with TRHR enhancer-1 | TRH receptor cell assay, enhancer confirmation qHTS | activity change, negative = inhibition, % at 46.1 µM | 970 tested, under 10 active;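 note: compound effect scored on response to added TRH at EC20 of 10 nM; 0% is about no effect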
TRHR agonist-2 – confirmation of human TRH receptor agonists; AID 493078; shares compounds with TRHR enhancer-1; TRHR-expressing cells, agonist activation read-out; actives 8% (n = 970); Potency, µM (titrated, usually from 46.1 µM), inactives show at the highest dose activation, actives largely listed as activators; note: potency is the fitted concentration of half-maximal effect; 0% is about no effect; nearly all actives have a fitted effect of over 75% in size
The depositor's hits bear a star; ? = inconclusive; . = no result given. Shown are actives, neighbours in structure and some others; about 0.8% of the full set was active somewhere. Unless noted, calls come from the whole dose curve; as a rule, active = well fitted curve in the direction sought with a large enough effect; inconclusive = small, poorly fitted or top-dose-only effect, or another doubt; inactive = no such curve, though single readings can be large; an effect the other way counts as inactive or inconclusive.

SMILES	Glioma ERSR ind	TRPML1 ag	TRHR enhancer-1	TRPML1 blocker	TRHR agonist-1	TRHR enhancer-2	TRHR agonist-2
Cc1cc(NS(=O)(=O)c2ccc(NC(=O)/C=C/c3ccc(Br)cc3)cc2)no1	-2.6%	0.6	4.3	-7.4	0.1	.	.
COc1ccc(C2/C(=C(\O)c3ccc4c(c3)OCCO4)C(=O)C(=O)N2c2nc(C)c(C(C)=O)s2)cc1 (configuration not stated)	7.4%	0.2	41.1*	-10.3	0.2	2.2	2.0%
Cc1c(NC(=O)CN2C(=O)NC(C)(c3ccccc3)C2=O)c(=O)n(-c2ccccc2)n1C (configuration not stated)	-2.0%	-0.3	48.4*	-8.1	0.4	-2.2	-0.2%
O=C(NCCCn1ccnc1)c1cccc(S(=O)(=O)Nc2ccc(F)cc2)c1	1.7%	1.4	-0.7	-8.5	0.2	.	.
CC(=O)Oc1cccc(-c2nc3ccccc3c(=O)o2)c1	-2.2%	2.7	-3.6	17.7	0.0	.	.
CC1CCCN(c2nc(-c3cccnc3)nc3scc(-c4ccccc4)c23)C1 (configuration not stated)	0.4%	1.2	3.3	13.0	0.0	.	.
COCc1c(C(=O)NC2CCOC(C)(C)C2)cnn1-c1nccc(-c2cccs2)n1 (configuration not stated)	0.2%	.	.	.	.	.	.
O=C(OCC(=O)N1CCN(c2ccccc2)CC1)c1ccc2ccccc2n1	-0.5%	3.3	41.1*	7.9	0.0	0.9	-0.7%
COCC(=O)Nc1cc(C(=O)N2CCOc3ccccc3C2)cc2nc(-c3cccnc3)n(C)c12	-6.0%	.	.	.	.	.	.
Cc1ccc(-c2c(C)sc3nc[nH]c(=O)c23)cc1C	-2.2%	0.4	46.8*	7.6	-0.7	0.1	1.4%
Cc1ccccc1-c1cccc(CN2CCc3nnc(C(NS(C)(=O)=O)C(C)C)n3CC2)c1 (configuration not stated)	-3.8%	.	.	.	.	.	.
COc1ccc(/C=C2\CC/C(=C\c3ccc(OC)cc3OC)C2=O)c(OC)c1	6.4%	?	-5.2	-12.1	34.1*	-0.1	23.1µM*
CSCCC(NC(=O)c1ccc(Cl)c([N+](=O)[O-])c1)C(=O)N1CCN(C/C=C/c2ccccc2)CC1 (configuration not stated)	3.2%	1.0	66.3*	-3.8	0.1	-1.8	0.9%
Cc1ccc(CNC(=O)C2CCCN2S(=O)(=O)c2ccc(F)cc2)cc1 (configuration not stated)	-1.4%	-0.9	47.3*	-25.1	-0.9	-4.3	2.4%
COc1ccc2c(c1)OC(C)CN(CCC(=O)NCC1OCCc3ccccc31)C2 (configuration not stated)	-3.1%	.	.	.	.	.	.
COc1ccc(C(=O)/C=C/c2ccccc2)c(OC)c1	2.5%	0.4	-1.1	12.7	0.0	.	.
Cc1cccc(C)c1NC(=O)COC(=O)c1ccccc1Nc1ccccc1	-2.8%	1.0	2.1	-22.4	34.9*	-3.4	-0.8%
COc1cc(CN2CCNC(=O)C2CC(=O)NC2CCCC2)cc(OC)c1 (configuration not stated)	3.9%	0.2	58.1*	2.5	1.0	-6.7	0.4%
Cc1cc(O)c(C2(C(F)(F)F)NCCNC2=O)cc1C (configuration not stated)	-3.5%	-0.5	42.8*	7.6	1.5	-2.9	-0.3%
CC(C)(C)n1ncc2c(=O)n(Cc3ccc(-c4ccccc4C#N)cc3)cnc21	-1.5%	2.0	.	-7.4	.	.	.
COc1cc(CNC(C)C23CC4CC(CC(C4)C2)C3)ccc1OCC(=O)NC(C)(C)C (configuration not stated)	-3.2%	20.6	-16.2	-6.3	43.3*	-2.1	?
CCOc1ccc(Nc2c(S(=O)(=O)c3ccc(C)cc3)cnc3ccccc23)cc1	-3.5%	-0.5	9.0	-21.7	0.0	.	.
CCN(CC)c1ccc(/C=c2\sc3nc4ccccc4n3c2=O)c(O)c1	-0.5%	10.8	-1.9	-3.1	26.3	2.3	20.6µM*
CCN(CC)C(=O)[C@@]1(c2ccccc2)C[C@@H]1CN	-1.4%	.	.	.	.	.	.
O=C(N/N=C\c1c(O)ccc2ccccc12)c1ccc(S(=O)(=O)N2CCCCC2)cc1	-4.3%	17.3	26.2	-9.7	60.1*	?	18.4µM*
CCO[C@H]1OC(C(=O)O)=C[C@@H](C(C)(C)C)[C@@H]1CCCO	-0.8%	-0.4	.	6.7	.	.	.
